Compound activity: PubChem BioAssay, National Center for Advancing Translational Sciences (NCATS)
Pf growth 48h – inhibits P. falciparum growth in the first generation, 48 h; P. falciparum luciferase growth in erythrocytes, 48 h; Potency, µM (series often up to 28.7 µM), inactives show at the highest dose activity change, negative = inhibition, actives largely listed as inhibitors; hit rate 5.9% among 310,000; note: potency is the fitted concentration of half-maximal effect; % is set by controls: 0 for no effect and ±100 for the full control effect
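Luciferase-expressing P. falciparum in infected erythrocytes (2% hematocrit, 0.1% parasitemia final) in RPMI 1640/0.5% Albumax were exposed to compound for 48 hours at 37 C, 5% CO2; growth read as luminescence.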
Shiga toxin inh – Shiga toxin inhibition; inhibition, % at 38.7 µM; hit rate 9.2% among 290,000; Vero cells, Shiga toxin protein synthesis inhibition reporter; in the data active = inhibition mostly above about 28%, no sharp cut-off; inactive = mostly below about 43%; note: 0% is about no effect
HCV inh – blocks hepatitis C virus. Huh7.5.1 HCVcc-Cre infection, luciferase reporter, 44 h. hit rate 3.4% among 340,000. AID 651820. Potency, µM (highest dose often 41.8 µM), inactives show at the highest dose activity change, negative = inhibition, most hits filed as inhibitors; note: potency is the fitted concentration of half-maximal effect; % is set by controls: 0 for no effect and ±100 for the full control effect
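Reporter virus HCVcc-Cre (~0.5 moi) infects cells exposed to compound; seeding density 1,000 cells/well with 4 h settling beforehand. Luminescence, 15 sec read, taken 44 h post-infection following a 15 min RT substrate incubation.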
Cycloheximide cs – counter-screen for Shiga toxin inhibitors: cycloheximide protein synthesis inhibition; cell reporter, cycloheximide protein synthesis inhibition counterscreen; max response, %; hit rate 12% among 300,000; in the data active = max response mostly above about 13%, no sharp cut-off; inactive = mostly below about 14%; note: read at 38.3 µM for the half of the compounds with a filed dose; 0% is about no effect
Pf growth 96h – P. falciparum growth inhibition at 96 hours | P. falciparum luciferase reporter growth, 96 h | Potency, µM (doses to about 28.7 µM), inactives show top-dose activity change, negative = inhibition, most hits filed as inhibitors | hit rate 6.9% among 320,000 | AID 504834; note: potency is the fitted concentration of half-maximal effect; % is set by controls: 0 for no effect and ±100 for the full control effect
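Two parasite generations (96 h, 37 C, 5% CO2) of compound exposure in infected erythrocytes (0.05% parasitemia, 2% hematocrit). Luciferase-reporter P. falciparum; decreased luminescence indicates inhibited growth, aimed at apicoplast-acting delayed death.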
HCMV inh – inhibitors of human cytomegalovirus. HFF cells, HCMV-luciferase reporter, 72 h; active compounds read low. activity change, negative = inhibition, % at 57.5 µM. hit rate 4.5% among 410,000; in the data active = activity change below about -60%; inconclusive = no clear call, values can overlap the other calls; inactive = above about -39%; note: % is set by controls: 0 for no effect and ±100 for the full control effect
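Steps: HFFs plated, 16 h 37C; compounds added; HCMV-luciferase added to MOI 1 PFU/cell; 72 h 37C; OneGlo reagent, 5 min room temperature; luminescence read, normalized to controls.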
The depositor's hits bear a star; ? = inconclusive; . = no result shown. Only some compounds are listed: those with a hit (about 21% of all), similar ones and a draw of the others. Unless noted, calls come from the whole dose curve; as a rule, active = well fitted inhibition curve with a large enough effect; inconclusive = small, poorly fitted or top-dose-only effect, or another doubt; inactive = no such curve, though single readings can be large or run the other way.

SMILES	Pf growth 48h	Shiga toxin inh	HCV inh	Cycloheximide cs	Pf growth 96h	HCMV inh
CS(=O)(=O)c1ccc(C(=O)Nc2ccc(-c3nc4ccccc4[nH]3)cc2)cc1	1.85µM*	40.5	-1.8%	10.5	-26.5%	-2.2
O=C(c1cc(-c2ccc(Br)cc2)on1)N1CCOCC1	185.2%	59.2*	-19.3%	20.9*	99.9%	-4.1
CC(=O)Nc1c(N)[nH]c(=O)n(C)c1=O	.	-7.9	.	-5.0	.	.
O=C(/C=C/c1ccc(OCCCF)cc1)N1CCOCC1	97.0%	65.8*	-6.2%	29.8*	82.2%	46.9
O=C(Cn1ncc2ccc(Cl)cc21)NCc1ccc(F)cc1	.	.	.	.	.	8.4
C[C@@H]1CN([C@@H](C)CO)C(=O)c2cc(NS(=O)(=O)c3ccc(F)cc3)ccc2O[C@@H](C)CCCCO[C@H]1CN(C)C(=O)NC1CCCCC1	.	.	.	.	.	-85.7*
Cc1cc2c(s1)c(C#N)c(C(=O)NCc1ccccc1F)n2C	-5.0%	.	.	.	-2.0%	.
Cc1ccc(O)c(N=Nc2ccc(S(=O)(=O)N3CCOCC3)cc2)c1	5.22µM*	15.3	0.8%	8.3	?	?
CCOC(=O)CCNC(=O)C1=CN2CCN(Cc3c(C)noc3C)C(=O)N=C2O1	.	.	.	.	.	-3.6
O=C(COc1ccc(Br)cc1Br)NNC(=O)c1cccs1	41.6%	43.8	-0.1%	17.8	1.2%	140.1
Cc1ccc(C(C(=O)NCCc2ccccc2)N(C(=O)c2csnn2)C2CC2)cc1 (centres undefined)	-25.0%	-8.9	5.4%	-2.9	-15.6%	-10.7
CCCn1c(CN2CCN(C(=O)c3ccco3)CC2)nc2c1c(=O)n(C)c(=O)n2C	0.1%	-3.6	8.7%	-4.3	4.0%	3.3
O=[N+]([O-])c1ccccc1/C=N/NC1=NCCN1	.	.	7.6%	.	.	13.5
O=C(Nc1nnc(-c2ccco2)s1)C1CCCCC1	191.7%	71.0*	9.6%	42.0*	?	45.3
Cc1ncc([N+](=O)[O-])n1CC(=O)Nc1ccc(Br)cc1	4.0%	-6.9	-9.6%	-3.8	12.9%	10.9
COc1ccccc1N1CCN(c2nc3c(S(=O)(=O)c4ccccc4)nnn3c3ccc(Cl)cc23)CC1	.	.	.	.	.	6.5
CC1CC(C)CN(S(=O)(=O)c2ccc(NC(=O)CN3CCCCCC3)cc2)C1 (centres undefined)	7.38µM*	.	?	.	?	-20.4
CCN1C(=O)[C@H]2[C@@H](c3ccc(-c4ccc(F)cc4)cc3)N[C@@](CC(C)C)(C(=O)OC)[C@H]2C1=O	10.4µM*	.	?	.	5.22µM*	3.4
CS(=O)(=O)N(CC(=O)N1CCN(C(c2ccccc2)c2ccccc2)CC1)C1CCCCC1	.	1.0	-12.2%	10.7	2.62µM*	21.2
CC1(C(=O)NS(=O)(=O)c2ccc(F)cc2F)CCN1C(=O)CCc1ccccc1 (centres undefined)	.	.	.	.	.	-11.8
CCCn1ncc(CN2CCC(CO)(Cc3ccc(OC)cc3)CC2)c1C	-3.0%	6.6	-2.4%	8.6	0.37µM*	-1.4
CN(C(=S)NC(=O)C1(C)CC1(Cl)Cl)c1ccccc1 (centres undefined)	.	-13.0	3.4%	-0.6	?	0.5
Cc1ccc(C2c3[nH]c4ccccc4c3C[C@H]3C(=O)N(c4ccccc4C(=O)NCCCN4CCOCC4)C(=O)N23)cc1 (some centres undefined)	?	2.3	-18.2%	-2.7	?	9.4
CC1CCc2nc(NC(=O)CCSc3ccccc3)sc2C1 (centres undefined)	25.7%	-5.9	5.0%	-2.2	-1.9%	49.5
Cc1cc2cc3c(cc2nc1SCC(=O)N1CCCC1)OCCO3	-7.3%	-3.3	-27.5%	-3.5	?	-60.6*
SMILES	Pf growth 48h	Shiga toxin inh	HCV inh	Cycloheximide cs	Pf growth 96h	HCMV inh
CCN1C(=O)[C@H]2[C@@H](c3ccc(-c4ccc(F)cc4)c(OC)c3)N[C@@](CC(C)C)(C(=O)OC)[C@H]2C1=O	2.33µM*	.	10.9%	.	2.62µM*	25.2
COc1ccc(-c2cc(C(=O)N/N=C/c3ccc(OC)c(COCC(F)(F)C(F)F)c3)c3ccccc3n2)c(OC)c1	1.47µM*	-3.6	?	3.6	6.57µM*	8.3
CC(Cc1cccs1)NC(=S)Nc1ccc(F)cc1 (centres undefined)	-13.8%	51.3*	-4.2%	10.3*	1.0%	?
COc1cccc(S(=O)(=O)N2CCN(S(=O)(=O)c3ccc4c(c3)OCCO4)CC2)c1	.	-12.5	.	-5.8	.	.
Cc1ccc(C(=O)Nc2c(-c3ccccc3)nc3ccccn23)cc1C	.	.	.	.	.	-1.0
O=C(c1cc(-c2ccc(Br)cc2)on1)N1CCCCCC1	220.6%	80.0*	3.8%	35.0*	-15.9%	38.5
C=C1CCN([C@@H](Cc2ccccc2)C(=O)NCc2ccc(Cl)cc2)S(=O)(=O)c2ccccc21	.	.	-23.5%	.	.	-14.6
NS(=O)(=O)c1ccc(N/C=C/C(=O)c2ccc(Br)cc2)cc1	114.7%	77.1*	21.3%	61.4*	-11.0%	3.5
CC(C)CNC(=O)C(=O)N/N=C/c1cccs1	-9.6%	45.8	27.2%	27.8*	0.0%	6.6
